About 79,000 compounds went through this panel and 15% of them were active in at least one assay; those are over-represented in the sample as a whole. Values without a mark were called inactive. The source made the active and inactive calls. No stated cut-off is given here; in the data, active means growth inhibition above about 70%; inactive means the rest.
Legend:
[1] = NCI Yeast Anticancer Drug Screen. Data for the rad50 strain (AID 155);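 further: 0% = growth of vehicle-only cultures of the same strain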; conditions: S. cerevisiae rad50 strain growth inhibition, hits give high values
How it was run: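 Relative growth inhibition (compound vs vehicle) was measured in yeast with a defined repair-gene alteration.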

[2] = NCI Yeast Anticancer Drug Screen. Data for the mec2-1 strain (AID 157); conditions: S. cerevisiae mec2-1 strain, hits give high values
How it was run: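 Strain: mec2-1 (DNA repair/cell cycle alteration). Compound exposure, then growth measured; inhibition expressed relative to vehicle.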

[3] = NCI Yeast Anticancer Drug Screen. Data for the sgs1 mgt1 strain (AID 161);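 further: 0% = growth of cultures given vehicle only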; conditions: S. cerevisiae sgs1 mgt1 strain, hits give high values
How it was run: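 Mutant yeast exposed to compound; growth scored against vehicle-only wells.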

[4] = NCI Yeast Anticancer Drug Screen. Data for the cln2 rad14 strain (AID 165);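 further: 0% = growth equal to vehicle treated cultures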; conditions: S. cerevisiae cln2 rad14 strain, hits give high values
How it was run: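 Compounds are applied to the cln2 rad14 yeast strain, and growth is then compared with that of vehicle-treated cultures to give inhibition.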

[5] = NCI Yeast Anticancer Drug Screen. Data for the bub3 strain (AID 167); conditions: S. cerevisiae bub3 mutant strain, hits give high values
How it was run: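 Screening used yeast with an engineered genetic alteration affecting cell cycle control. Compound-exposed cultures were compared with vehicle cultures, and reduced growth was taken as inhibition.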

[6] = NCI Yeast Anticancer Drug Screen. Data for the mlh1 rad18 strain (AID 175); conditions: S. cerevisiae mlh1 rad18 strain growth inhibition, hits give high values
How it was run: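 Read-out is yeast growth inhibition, calculated against vehicle-only controls. The compound was applied to a strain engineered with DNA damage repair alterations.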

[7] = at 5.0 µM (retest, dose inferred, filed as 0.5)
[8] = at 50.0 µM (retest, dose inferred, filed as 5.0)

Compound | growth inhibition [1, 7] | growth inhibition [1, 8] | growth inhibition ([1]; at 50.0 µM) | growth inhibition [2, 7] | growth inhibition [2, 8] | growth inhibition ([2]; at 50.0 µM) | growth inhibition [3, 7] | growth inhibition [3, 8] | growth inhibition ([3]; at 50.0 µM) | growth inhibition [4, 7] | growth inhibition [4, 8] | growth inhibition ([4]; at 50.0 µM) | growth inhibition [5, 7] | growth inhibition [5, 8] | growth inhibition ([5]; at 50.0 µM) | growth inhibition [6, 7] | growth inhibition [6, 8] | growth inhibition ([6]; at 50.0 µM)
CC(CN1CCOCC1)(CN1CCOCC1)[N+](=O)[O-] | 10% | 99% (active) | 99.6% (active) | 8% | 100% (active) | 99.8% (active) | 4% | 100% (active) | 99.7% (active) | 3% | 99% (active) | 99.3% (active) | 14% | 99% (active) | 99.8% (active) | 13% | 99% (active) | 99.5% (active)
O=C1c2ccccc2C(=O)c2c1ccc(C(=O)O)c2-c1ccc2ccccc2c1 | 5% | 97% (active) | 97.3% (active) | 26% | 98% (active) | 97.8% (active) | 11% | 98% (active) | 97.5% (active) | 13% | 96% (active) | 97.3% (active) | -3% | 98% (active) | 96.2% (active) | 8% | 98% (active) | 97.2% (active)
Cc1ccccc1NC(=O)c1cc2cc(N=Nc3ccccc3C(=O)O)ccc2oc1=O | 7% | 81% (active) | 91.4% (active) | -10% | 65% | 83.5% (active) | 15% | 90% (active) | 96.5% (active) | 9% | 46% | 90.3% (active) | 7% | 78% (active) | 82.7% (active) | 8% | 49% | 96.5% (active)
Cc1cc2c(c(C(N)=O)c1C)-c1cccc(F)c1C2=O | 4% | 47% | 77.4% (active) | 4% | 20% | 7.15% | 20% | 20% | 37.6% | -1% | 14% | 75.5% (active) | 2% | 32% | 16% | 1% | 32% | 90.5% (active)
CCCOC(=O)CCCC(=O)N(CC)CC | 1% | -10% | 10.7% | 0% | 1% | -7.7% | 0% | -9% | -25.1% | -5% | 0% | 71.5% (active) | -4% | -3% | -0.6% | -5% | -11% | 19.5%
CCCCOC(=O)c1cnc[nH]c1=O | 3% | 17% | 0.5% | 2% | 3% | -2.65% | 0% | 8% | 8.15% | 4% | 3% | 10.4% | -5% | 14% | 3.55% | 24% | 12% | 8.65%
O=C(Cc1nc2ccc(Cl)cc2nc1CC(=O)c1ccccc1)c1ccccc1 | 10% | 96% (active) | 95.2% (active) | 2% | 93% (active) | 85.5% (active) | -2% | 94% (active) | 61.7% | -5% | 92% (active) | 67.3% | -1% | 97% (active) | 77.5% (active) | 7% | 96% (active) | 96.3% (active)
CCCCCCCCCCCC#CCCCCC(=O)O | 87% (active) | 94% (active) | 56.8% | 95% (active) | 97% (active) | 62.5% | 93% (active) | 96% (active) | 83.7% (active) | 27% | 91% (active) | 61% | 96% (active) | 95% (active) | 67.7% | 96% (active) | 95% (active) | 60%
CC(O)(CO)CC(C)(O)CO (configuration not stated) | -2% | -10% | 12.9% | 3% | -6% | -7.2% | -1% | -9% | 1.8% | -2% | -14% | 77% (active) | 2% | -1% | -1.05% | 1% | -11% | -7.45%
CSC(=S)/C(=C/Nc1ncccn1)c1ccccc1 | 5% | 97% (active) | 94.8% (active) | 3% | 99% (active) | 93.5% (active) | -3% | 94% (active) | 79% (active) | 1% | 62% | 95% (active) | -3% | 94% (active) | 91.8% (active) | 7% | 97% (active) | 94.5% (active)
COc1ccc(OP2(Oc3ccc(OC)cc3)=NP(Oc3ccc(OC)cc3)(Oc3ccc(OC)cc3)=NP(Oc3ccc(OC)cc3)(Oc3ccc(OC)cc3)=NP(Oc3ccc(OC)cc3)(Oc3ccc(OC)cc3)=N2)cc1 | 41% | 2% | 61.3% | 7% | -9% | 65.8% | 71% (active) | 28% | 67.3% | 0% | -13% | 24.1% | 20% | 35% | 54.5% | 17% | -2% | 78.8% (active)
CS(=O)c1cc(=O)c2ccccc2s1 (configuration not stated) | 6% | 85% (active) | 98.2% (active) | -4% | 73% (active) | 98.9% (active) | 19% | 67% | 99.3% (active) | 10% | 60% | 84.4% (active) | 0% | 95% (active) | 96.2% (active) | 14% | 88% (active) | 99% (active)
C=C1C(O)C2(O)OCC34C(CC5C(C)=CC(=O)C(O)C5(C)C23)OC(=O)C(OC(=O)C/C=C/CCCCCCCC)C14 (configuration not stated) | 85% (active) | 98% (active) | 92.2% (active) | 87% (active) | 99% (active) | 93% (active) | 75% (active) | 99% (active) | 92.8% (active) | 87% (active) | 99% (active) | 92% (active) | 84% (active) | 99% (active) | 91.5% (active) | 93% (active) | 99% (active) | 90.7% (active)
COC(=O)c1nc(=S)[nH]c(C(=O)OC)c1C(=O)c1c(C)[nH]c2ccccc12 | -7% | -2% | -25% | -3% | 7% | -5.5% | 2% | 1% | -5.15% | 1% | -4% | 30.7% | -6% | -7% | -2.3% | -7% | -2% | 62.2%
C/C(=N/NC(=S)Nc1cccc(C)c1)c1ccccn1 | 62% | 99% (active) | 80.2% (active) | 91% (active) | 99% (active) | 85.9% (active) | 75% (active) | 99% (active) | 88.3% (active) | 94% (active) | 99% (active) | 88.9% (active) | 96% (active) | 99% (active) | 90.3% (active) | 68% | 99% (active) | 91% (active)
O=C(Cc1ccccc1)NNc1nc(NNC(=O)c2ccncc2)nc(Nc2ccccc2)n1 | 11% | 18% | 26% | -9% | 11% | 10.4% | 12% | 11% | 33.3% | -10% | 21% | -2.6% | -10% | 19% | 36.6% | 13% | 25% | 51.1%
Cc1ccc(NC(=O)Cc2nc3ccccc3s2)c(C)c1 | 7% | 99% (active) | 98.7% (active) | 9% | 98% (active) | 99.3% (active) | 20% | 99% (active) | 99.5% (active) | 6% | 91% (active) | 95.7% (active) | 29% | 99% (active) | 99% (active) | 14% | 99% (active) | 99% (active)
CCCCCCC(=O)Nc1ccc(OC(=O)CCCCCC)c(=O)cc1 | 8% | 99% (active) | 98.8% (active) | 36% | 100% (active) | 99.2% (active) | 33% | 99% (active) | 99.3% (active) | -14% | 99% (active) | 98% (active) | 15% | 99% (active) | 99.2% (active) | 26% | 99% (active) | 98.5% (active)
CSC(=S)n1nc(-c2cccs2)c(N=Nc2ccc(Cl)cc2)c1C(F)(F)F | 29% | 63% | 83.8% (active) | 1% | 86% (active) | 93.4% (active) | 20% | 75% (active) | 46.5% | 14% | 49% | 65.4% | 14% | 87% (active) | 75.3% (active) | 19% | 56% | 96.1% (active)

— PubChem BioAssay (NCI)
